Screening data deposited in PubChem by National Center for Advancing Translational Sciences (NCATS).
FLuc modulator: counter-screen for miR-21 project: firefly luciferase inhibitors or activators | P08659 | purified FLuc, Km substrates, luminescence inhibition | Potency, µM (titrated, usually from 57.5 µM), without a hit: at the highest dose activity change, negative = inhibition, actives largely listed as inhibitors | 6.9% of 360,000 active | AID 588342;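 note: plate controls were vehicle for no effect and reference inhibitor for full effect; nearly all actives have a fitted effect of over 55% in size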
Target sequence (P08659 whole entry, looked up): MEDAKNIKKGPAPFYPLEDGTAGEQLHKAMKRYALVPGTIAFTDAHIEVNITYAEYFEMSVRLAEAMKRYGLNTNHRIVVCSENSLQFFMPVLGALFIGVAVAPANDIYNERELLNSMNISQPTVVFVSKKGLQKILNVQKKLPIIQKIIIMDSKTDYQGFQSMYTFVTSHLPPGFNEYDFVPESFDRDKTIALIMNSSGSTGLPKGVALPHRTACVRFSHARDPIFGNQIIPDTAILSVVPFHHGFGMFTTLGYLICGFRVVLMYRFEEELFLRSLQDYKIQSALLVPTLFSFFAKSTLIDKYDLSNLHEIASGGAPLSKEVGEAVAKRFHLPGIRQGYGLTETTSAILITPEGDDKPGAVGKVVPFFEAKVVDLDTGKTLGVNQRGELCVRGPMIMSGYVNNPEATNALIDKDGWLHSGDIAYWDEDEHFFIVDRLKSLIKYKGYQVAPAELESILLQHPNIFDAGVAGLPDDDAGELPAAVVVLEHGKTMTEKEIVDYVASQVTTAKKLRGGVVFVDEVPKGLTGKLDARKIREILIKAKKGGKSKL
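Purified P. pyralis luciferase, 10 nM final, with Km-level 10 uM D-luciferin and 10 uM ATP in 50 mM Tris acetate pH 7.5, 10 mM Mg acetate, 0.01% Tween-20, 0.05% BSA; 6-point qHTS titration about 60 µM downward; luminescence read.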
ELG1 genotoxic: genotoxicity induction in ELG1-luciferase HEK293T cells; HEK293T ELG1-luciferase reporter, luminescence, 16 h; Potency, µM (titrated, usually from 46 µM), inactives show top-dose activity change, positive = activation, usual class: activators; 1.3% of 330,000 active; note: % of control where 0% means no effect; nearly all actives have a fitted effect of over 60% in size
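16 hr compound incubation (37 °C, 5% CO2) of HEK293T cells carrying luciferase-tagged ELG1; luciferase then measured by ONE-Glo luminescence after 30 min at RT.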
NPC1 promoter act: activators of NPC1 promoter. Huh7 NPC1 promoter luciferase reporter, 24 h. Potency, µM (doses to about 9.22 µM), for inactives: top-dose activation, usual class: activators. AID 485313. 2.4% of 320,000 active; note: % of control where 0% means no effect; nearly all actives have a fitted effect of over 60% in size
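In 1536-well qHTS, Huh7 cells harboring an NPC1 promoter–luciferase construct received compound for 24 h; activation was quantified by luminescence following luciferase reagent addition.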
Rab9 promoter act: Rab9 promoter activation; Huh7 Rab9 promoter-luciferase reporter, luminescence, 24 h; Potency, µM (titrated, usually from 9.22 µM), for inactives: at the highest dose activation, negative = inhibition, hits mostly activators; 2.8% of 320,000 active; AID 485297; note: % of control where 0% means no effect; nearly all actives have a fitted effect of over 60% in size
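Huh7 cells stably carrying Rab9 promoter–luciferase reporter, plated 1500 cells/well, compound added after 2 h and incubated 24 h at 37 °C; luciferase luminescence then read after 10 min with detection reagent.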
SMN2 splice enh: SMN2 splice variant enhancement; Potency, µM (titrated, usually from 46.1 µM), for inactives: top-dose activity change, positive = activation, hits mostly activators; 2.8% of 210,000 active; AID 1458; HEK293 SMN2-luciferase splicing reporter, luminescence, 30-36 h; note: % of control where 0% means no effect; nearly all actives have a fitted effect of over 55% in size
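qHTS luciferase splicing reporter: luminescence rises when SMN2 exon 7 is included in transfected HEK293 cells. Compound exposure lasted 30-36 h at 37C, with 4.5 mM final sodium butyrate as control, followed by a ONE-Glo read.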
KinaseGlo FLuc: counter-screen: inhibitors of Kinase-Glo firefly luciferase; Kinase-Glo luciferase, ATP luminescence, 8 min; Q27757; 0.28% of 200,000 active; AID 1379; Potency, µM (highest dose often 38.3 µM), without a hit: at the highest dose activity change, negative = inhibition, actives largely listed as inhibitors; note: % is set by controls: 0 for no effect and ±100 for the full control effect; nearly all actives have a fitted effect of over 60% in size
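Kinase-Glo luciferase light output from ATP and luciferin was measured with 10 uM ATP, within the enzyme's linear range. Buffer: 50 mM imidazole pH 7.2, 50 mM KCl, 7 mM MgCl2, 0.01% Tween 20, 0.05% BSA; luminescence read after 8 min at ambient temperature.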
* marks the source's active call; other numbers are inactive results; u = inconclusive; x = no result shown; [ ] = remark or other dose. In the library only some 7.3% were active in any assay of this set; here they are far more common. Calls come from the whole dose curve; as a rule, active = well fitted curve in the direction sought with a large enough effect; inconclusive = small, poorly fitted or top-dose-only effect, or another doubt; inactive = no such curve, though single readings can be large; an effect the other way counts as inactive or inconclusive. Potency is the fitted concentration of half-maximal effect.

SMILES	FLuc modulator	ELG1 genotoxic	NPC1 promoter act	Rab9 promoter act	SMN2 splice enh	KinaseGlo FLuc
COc1ccc(C(=O)NCC(=O)OCc2csc(-c3ccccc3)n2)cc1	16.9µM*	5.0%	0.8%	0.0%	-15.7%	-2.6%
CCN(CC)c1ccc(NS(=O)(=O)c2ccc3c(c2)CCCN3C(C)=O)c(C)c1	-3.5%	x	x	x	x	x
Cc1[nH]n(-c2ccccc2)c(=O)c1/C=N/NC(=O)c1cccc([N+](=O)[O-])c1	8.49µM*	-4.8%	-20.2%	-14.3%	-70.4%	-5.9%
Cn1c(NNC(=O)c2ccc(C(C)(C)C)cc2)cc(=O)n(C)c1=O	-14.4%	3.6%	-1.7%	-0.8%	13.2%	-3.1%
CCN1C(=O)c2ccc(C(=O)NCc3ccc4c(c3)OCO4)cc2C1=O	2.9%	2.1%	-0.8%	3.0%	8.2%	-0.5%
[N-]=[N+]=CC(=O)COC(=O)c1ccccc1	x	x	x	x	-17.9%[9.22 µM]	-0.7%[7.66 µM]
O=C1/C(=C/C=C/c2ccco2)SC(=S)N1c1ccc(O)cc1	21.3µM*	7.9%	4.7%	6.3%	x	x
CC(C)(C)NC(=O)c1sccc1C(=O)O	15.1µM*	1.9%	0.1%	-0.9%	-13.6%	0.5%
Cc1cccc(Cn2nc(C)n3c(cc4cc(C)ccc43)c2=O)c1	5.9%	x	x	x	5.4%	x
COc1ccccc1N=C1NC(=O)/C(=C/c2ccc(N(C)C)cc2)S1	1.07µM*	u	-10.7%	4.1%	x	x
COc1ccccc1-c1cnn2c(NCc3ccccc3)cc(C)nc12	16.9µM*	5.0%	16.4%	24.1%	x	x
N#CCCn1cnc2c1NC=NC2Cl (configuration not stated)	x	x	x	x	-1.4%	0.0%
O=C(CNC(=O)c1ccccc1)Nc1ccsc1C(=O)O	-8.0%	0.0%	-4.0%	-1.1%	x	6.1%
COc1ccc([C@H]2[C@H](C(=O)OC(C)(C)C)N3N=Cc4ccccc4C3C23C(=O)c2ccccc2C3=O)c(OC)c1 (some centres not stated)	u	-3.8%	2.8%	1.3%	7.2%	2.5%
Nc1ccc(-c2nc3ccc(N)cc3s2)cc1	0.269µM*	u	u	u	x	x
Cc1cc(C(=O)CN2CCC(C)CC2)c(C)n1-c1ccc(F)cc1	9.53µM*	u	u	1.41µM*	12.6µM*	2.8%
O=C(O)c1cccc([N+](=O)[O-])c1C(=O)Nc1nc2ccccc2s1	-19.9%	-0.2%	1.1%	2.5%	14.1%	-0.9%
Cc1c(Cl)cccc1NC(=O)Cn1cnc2nc3c(cc2c1=O)CCCC3	1.4%	x	x	x	x	x
Cc1cccc(Cn2cccc2CNS(=O)(=O)c2ccccc2F)c1	2.6%	x	x	x	x	x
COc1ccc(NC(=S)NC(=O)C2CCC2)cc1	16.9µM*	u	u	4.47µM*	x	x
COCCNc1cc(-c2ccccc2C(F)(F)F)ncn1	x	x	x	x	-9.0%	-2.5%
O=C(CNC(=O)c1cccc(Br)c1)NCCc1nc2ccccc2[nH]1	1.6%	-2.1%	-2.6%	-0.4%	-15.7%	-4.1%
Cc1cccc(CNC(=O)C2CCN(c3nn4cc(-c5ccc(F)cc5)nc4s3)CC2)c1	0.9%	x	x	x	x	x
S=C(Nc1ccc(Br)cc1)NC1CCCCC1	10.7µM*	7.4%	23.0%	20.9%	12.6µM*	0.2%
O=C(Nc1ccc2c(c1)CCCN2C(=O)c1cccs1)c1ccccc1Cl	-18.1%	x	x	x	x	x
SMILES	FLuc modulator	ELG1 genotoxic	NPC1 promoter act	Rab9 promoter act	SMN2 splice enh	KinaseGlo FLuc
O=C(Nc1ncccn1)c1ccc(C(F)(F)F)cc1	19µM*	2.6%	0.0%	-5.5%	-1.1%	-13.9%
CCOc1ccc(CNC(=O)C2Cc3cc(S(=O)(=O)N4CCCCCC4)ccc3N2C(C)=O)cc1 (configuration not stated)	-1.3%	x	x	x	9.6%	x
O=C(COC(=O)CCN1C(=O)/C(=C\C=C\c2ccccc2)SC1=S)Nc1cc(F)ccc1F	13.5µM*	3.4%	-1.7%	-7.3%	-13.9%	-0.5%
C/C(=N/NC(=O)c1ccoc1C)c1ccc(NC(=O)C2CCCC2)cc1	u	u	23.5%	27.1%	u	-10.4%
Cn1c(SCC(=O)Nc2ccc3c(c2)OCCO3)nnc1C1CC1	u	0.2%	9.8%	1.3%	x	x
COc1ccc(Cl)cc1NC(=O)Cn1cnc2sc(C)c(S(=O)(=O)N3CCN(c4ccccc4OC)CC3)c2c1=O	6.1%	x	x	x	-1.0%	x
COCC(=O)Nc1c(C(=O)Nc2ccc3c(c2)OCCO3)oc2ccccc12	x	3.0%	1.41µM*	1.12µM*	7.94µM*	3.7%
Cc1ccc(NC(=O)Cn2c(=O)n(Cc3nc(-c4ccccc4)no3)c(=O)c3ccccc32)c(C)c1	-7.6%	x	x	x	x	x
COc1cc(Cl)ccc1OCc1cc(C(=O)NC(C)Cc2cccnc2)no1 (configuration not stated)	8.49µM*	5.4%	u	u	x	x
c1ccc(COc2ccc(OCCn3cncn3)cc2)cc1	9.53µM*	9.2µM*	2.51µM*	3.16µM*	11.2µM*	-1.6%
COc1ncccc1-c1nnn(-c2ccccc2)n1	3.38µM*	8.2µM*	1.78µM*	0.708µM*	x	x
Cc1ccc(-c2ccc(=O)n(CC(=O)Nc3ccc(C(C)C)cc3)n2)cc1	u	x	x	x	-2.4%	x
O=C(c1cc2c(s1)-c1ccccc1OC2)N1CCc2ccccc2C1	u	16.6%	10.8%	20.9%	20µM*	2.2%
COC(=O)C(=Cc1ccc(OCc2ccc([N+](=O)[O-])cc2)c(OC)c1)C(=O)OC	9.53µM*	u	-0.9%	0.9%	15.8µM*	0.4%
CC(C)(C)c1ccc(OC(=O)c2ccc3nsnc3c2)cc1	7.57µM*	2.6%	1.1%	-6.6%	-37.5%	-4.8%
O=C(NC(c1cccnc1)C(F)(F)F)c1cc(COc2ccc3c(c2)CCCC3)on1 (configuration not stated)	15.1µM*	12.0%	-3.2%	6.2%	x	x
C=CCn1c(C)cc(C(=O)CSc2nnc(Cc3ccccc3)o2)c1C	15.1µM*	0.6%	14.2%	6.9%	-6.8%	0.6%
O=C1Nc2ccccc2C1=Nc1cccc2ncccc12	x	x	x	x	-2.4%[9.22 µM]	1.7%[7.66 µM]
Cc1ccc(C(=O)/C=C/c2cn(CN3CCN(C)CC3)c3ccccc23)cc1	4.78µM*	14.6µM*	u	u	14.4%	-3.9%
COc1ccc(CCC(=O)N2CCc3ccccc32)cc1	9.53µM*	u	u	u	-0.3%	-4.1%
COc1ccccc1C(=O)NNC(=O)c1cccc(C)c1	12µM*	u	u	u	x	x
O=c1c2c(nc3cc(-c4ccccc4)[nH]n13)CCC2	6.01µM*	u	2.82µM*	u	11.2µM*	u
CCCCCCCCCCCCCCCC(=O)N[C@@H](COP(=O)(O)O)C(=O)O	x	x	x	x	0.7%	1.1%
O=C(Nc1ccc(Cl)cc1)Nc1nc(-c2ccccc2O)cs1	-4.8%	-0.1%	-1.6%	1.7%	x	x
Nc1ccc(-c2nc3ncccc3o2)c(Cl)c1	4.78µM*	10.3µM*	2µM*	3.16µM*	12.6µM*	0.6%
Cc1nc(Nc2nc3ccccc3o2)nc(C)c1C	8.49µM*	u	1µM*	u	5.62µM*	11.2µM*
